A number with no mark means an inactive call. Inconclusive results are not listed. Active and inactive are the calls of the source. Unless noted, the call rests on the fitted dose curve; in most records, active means well fitted curve in the direction sought with a large enough effect in the repeat runs; inconclusive means weak or mixed curves; inactive means no such curve, though single readings can be large; an effect the other way counts as inactive or inconclusive.

The nature of assay [1]: qHTS assay to identify small molecule antagonists of the estrogen receptor alpha (ER-alpha) signaling pathway using the BG1 cell line in the presence of 0.1 nM 17-beta-estradiol - cell viability counter screen (AID 1259241). Further: nearly all actives have a fitted effect of over 40% in size. Summed up: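 CellTiter-Fluor read (30 min, 37C) on ER-alpha/ERE-luc VM7Luc4E2 cells; 22 hr compound treatment; agonist 0.1 nM E2 final; same-well multiplex.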

A short description of assay [2]: qHTS assay to identify small molecule antagonists of the androgen receptor (AR) signaling pathway using the MDA cell line in the presence of 0.5 nM R1881 - cell viability counter screen (AID 1259242). Further: nearly all actives have a fitted effect of over 45% in size. Summed up: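 MDA-kb2 cells (human breast carcinoma, stably carrying MMTV-luciferase reporter) were exposed to compounds with 0.5 nM R1881 (final) for 16 hr at 37C, 0% CO2; viability then read as live-cell protease fluorescence (CellTiter-Fluor, 30 min) in the same wells.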

The nature of assay [3]: qHTS assay to identify small molecule HDAC inhibitors (AID 1259364). Further: nearly all actives have a fitted effect of over 45% in size. Further: potency means the concentration at half of the fitted maximal effect. A digest of the protocol: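 Wild-type HCT-116 cells were plated overnight, exposed to compounds for 2 h at 37 °C, then given HDAC-Glo class I/II luminogenic reagent for 30 min at room temperature before luminescence was read.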
Assay [4] can be described thus: qHTS assay to identify small molecule HDAC inhibitors - cell viability counter screen (AID 1259365). Further: series mostly up to about 92 µM; nearly all actives have a fitted effect of over 50% in size. A digest of the protocol: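 To flag cytotoxic hits, 1,500 wild-type HCT-116 cells per well, plated the day before, receive test compounds for 2hr at 37 C before CellTiter-Glo reagent and a luminescence read.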
The nature of assay [5]: qHTS assay to identify small molecule agonists of the sonic hedgehog signaling (Shh) pathway - cell viability counter screen (AID 1259366). Further: nearly all actives have a fitted effect of over 50% in size. Further: potency means the concentration at half of the fitted maximal effect. Summed up:
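Fluorescence from CellTiter-Fluor reports live cells in this counter screen. NIH/3T3-derived Gli1-Luc reporter cells receive test compounds for 24hr at 37C; reagent goes in at 23hr.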

The nature of assay [6]: qHTS assay to identify small molecule agonists of the sonic hedgehog signaling (Shh) pathway (AID 1259368; calls by dose curve; further: series mostly up to about 92 µM; nearly all actives have a fitted effect of over 15% in size). A digest of the protocol: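 NIH/3T3-derived 3T3Gli1-Luc cells carrying a stably integrated Gli1 response element–firefly luciferase reporter were plated, left 4 hr at 37 C, then given compounds in DMSO for 24 hr. Luminescence was read 30 min after adding luciferase reagent.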

Assay [7] can be described thus: qHTS assay to identify small molecule antagonists of the sonic hedgehog signaling (Shh) pathway (AID 1259369; calls by dose curve; further: nearly all actives have a fitted effect of over 45% in size; further: potency means the concentration at half of the fitted maximal effect). A digest of the protocol:
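NIH/3T3-derived 3T3Gli1-Luc cells with stably integrated Gli1-Luc reporter were preincubated 4hr at 37 C, then given compounds in DMSO plus Shh conditioned medium and incubated 24hr. Firefly luciferase luminescence read after 30min reagent at room temperature.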

Assay [8] addresses Estrogen receptor beta (Homo sapiens) (UniProt Q92731). Briefly: qHTS assay to identify small molecule agonists of the estrogen receptor beta (ER-beta) signaling pathway (AID 1259377; active means well fitted activation curve with a large enough effect in the signal ratio in the repeat runs, not every such curve was filed as active; the % refers to the signal ratio). Summed up:
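Screening used GripTite ER-beta-UAS-bla cells held in 2% charcoal-stripped FBS medium. After overnight (16 hr) compound incubation at 37C, beta-lactamase activity was detected with a FRET substrate by fluorescence.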

The nature of assay [9]: qHTS assay to identify small molecule agonists of the androgen receptor (AR) signaling pathway in the presence of an antagonist - cell viability counter screen (AID 1259379). Further: nearly all actives have a fitted effect of over 25% in size. Further: potency means the concentration at half of the fitted maximal effect. A digest of the protocol: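 MDA-kb2 human breast carcinoma cells (stable MMTV-luciferase, AR/GR responsive) were seeded 3,000 cells/well, pre-incubated 5 hr at 37C without CO2, then given 3.0uM nilutamide and compounds at 15 concentrations for 16 hr. Viability was read by CellTiter-Fluor fluorescence.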

A short description of assay [10]: qHTS assay to identify small molecule agonists of the estrogen receptor beta (ER-beta) signaling pathway - cell viability counter screen (AID 1259380). Further: nearly all actives have a fitted effect of over 30% in size. Further: potency means the concentration at half of the fitted maximal effect. Summed up:
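ER-beta-UAS-bla HEK293T cells in medium with 2% charcoal-stripped FBS were preincubated 6 hr at 37C, dosed with compound in DMSO for 16 hr, then after the bla read, CellTiter-Glo was added for 30 min at room temperature; luminescence recorded.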

A short description of assay [11]: qHTS assay to identify small molecule antagonists of the estrogen receptor beta (ER-beta) signaling pathway - cell viability counter screen (AID 1259382).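 Further: HEK293T cells carrying ER-beta-UAS-bla reporter stimulated with estradiol; series mostly up to about 92 µM; nearly all actives have a fitted effect of over 55% in size.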 Summed up:
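ER-beta-UAS-bla HEK293T cells (2,000/well, 2% charcoal-stripped FBS) were pre-incubated 6 hr at 37C, then given compound plus 1nM final 17-beta-estradiol for 16 hr. Viability was read in the same wells by CellTiter-Glo luminescence after 30 min at room temperature.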

Assay [12] deals with Estrogen receptor (Homo sapiens) (UniProt P03372). Briefly: qHTS assay to identify small molecule agonists of the estrogen receptor alpha (ER-alpha) signaling pathway in the presence of an antagonist (AID 1259383; calls by dose curve; further: top concentration of the series differs between compounds; nearly all actives have a fitted effect of over 15% in size). A digest of the protocol:
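VM7Luc4E2 cells (endogenous full-length ER-alpha, 4×ERE-luciferase) were precultured 5 days in phenol red-free medium with 10% charcoal-stripped FBS, given 10.0nM ICI-182,780 (final), then treated with compounds at 15 concentrations for 22hr at 37C; luminescence read with ONE-Glo.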

The nature of assay [13]: qHTS assay to identify small molecule antagonists of the sonic hedgehog signaling (Shh) pathway - cell viability counter screen (AID 1259367). Further: nearly all actives have a fitted effect of over 55% in size. Further: potency means the concentration at half of the fitted maximal effect. Summed up: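 Using CellTiter-Fluor, viability of Gli1-Luc reporter 3T3 cells is read by fluorescence in the wells used for the Shh luciferase assay. Treatment lasts 23 hr with conditioned medium, then reagent 1 hr at 37C.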
Assay [14] has as its target Estrogen receptor beta (Homo sapiens) (UniProt Q92731). Briefly: qHTS assay to identify small molecule antagonists of the estrogen receptor beta (ER-beta) signaling pathway (AID 1259378; active means well fitted inhibition curve with a large enough effect in the signal ratio in the repeat runs, not every such curve was filed as active; the % refers to the signal ratio; further: potency means the concentration at half of the fitted maximal effect). A digest of the protocol: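 Antagonist mode: compounds added to beta-lactamase reporter HEK293T ER-beta-UAS cells stimulated with E2 (1nM final), 16 hr at 37C. LiveBLAzer B/G FRET substrate, 2 hours room temperature, fluorescence read-out.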

Assay [15] in a line: qHTS assay to identify small molecule agonists or antagonists of the thyroid stimulating hormone receptor (TSHR) signaling pathway - wild type cell line counter screen (AID 1259384; calls by dose curve). Summed up:
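Counter screen in untransfected Hek293: compounds (15-point titration, triplicate) plus phosphodiesterase inhibitor Ro20-1724 added after 18 h plating; 30 min RT. Intracellular cAMP via competitive d2/cryptate immunoassay, 1 h incubation.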

In assay [16] the target is Thyrotropin receptor (Homo sapiens) (UniProt P16473). The assay can be described thus: qHTS assay to identify small molecule antagonists of the thyroid stimulating hormone receptor (TSHR) signaling pathway (AID 1259385; calls by dose curve; further: nearly all actives have a fitted effect of over 20% in size). A digest of the protocol:
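Antagonist mode: compound-treated TSHR-expressing HEK293 cells were stimulated with 1.5 ng/mL TSH (final) in presence of Ro20-1724 for 30 min at RT. HTRF cAMP detection after 1 h; each compound tested at 15 concentrations, triplicate.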

Assay [17] addresses Estrogen receptor (Homo sapiens) (UniProt P03372). The assay can be described thus: qHTS assay to identify small molecule antagonists of the estrogen receptor alpha (ER-alpha) signaling pathway using the BG1 cell line in the presence of 0.1 nM 17-beta-estradiol (AID 1259244). Further: nearly all actives have a fitted effect of over 50% in size. A digest of the protocol: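 VM7Luc4E2 cells (endogenous full-length ER-alpha, stable 4xERE-luciferase) were grown 5 days in phenol red-free medium with charcoal-stripped FBS, then exposed 22 h at 37C to compounds plus 0.1 nM (final) 17beta-estradiol; ONE-Glo luminescence read-out.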

Assay [18] is described as follows: qHTS assay to identify small molecule phospholipidosis (PLD) inducers (AID 1259344; active means well fitted curve in the direction sought with a large enough effect; an effect the other way counts as inactive or inconclusive). A digest of the protocol:
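Fluorescent phospholipid staining (LipidTOX Red) measured by automated microscopy in fixed HepG2 cells after 24 h treatment; nuclei counterstained with Hoechst 33342; amiodarone as reference inducer.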

Assay [19] deals with Androgen receptor (Homo sapiens) (UniProt P10275). Briefly: qHTS assay to identify small molecule agonists of the androgen receptor (AR) signaling pathway in the presence of an antagonist (AID 1259381; calls by dose curve; further: nearly all actives have a fitted effect of over 15% in size). Summed up: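 MDA-kb2 human breast carcinoma cells carrying an MMTV-luciferase reporter (AR- and GR-responsive) were treated with compounds at 15 concentrations plus 3.0uM final nilutamide for 16hr at 37C without CO2; luminescence was read after ONE-Glo addition.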

Assay [20] has the same target. The assay can be described thus: qHTS assay to identify small molecule antagonists of the androgen receptor (AR) signaling pathway using the MDA cell line in the presence of 0.5 nM R1881 (AID 1259243). Further: nearly all actives have a fitted effect of over 50% in size. Summed up: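 MDA-kb2 human breast carcinoma cells carrying an MMTV-luciferase reporter (AR- and GR-responsive) were plated, rested 5 hr at 37C, dosed with compounds, then stimulated with 0.5 nM R1881 (final) for 16 hr; luminescence was read after ONE-Glo.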
On the % scale 0 is the no-effect control and ±100 the full control effect.

Estrogen receptor beta (Homo sapiens), sequence (Q92731 whole entry, looked up): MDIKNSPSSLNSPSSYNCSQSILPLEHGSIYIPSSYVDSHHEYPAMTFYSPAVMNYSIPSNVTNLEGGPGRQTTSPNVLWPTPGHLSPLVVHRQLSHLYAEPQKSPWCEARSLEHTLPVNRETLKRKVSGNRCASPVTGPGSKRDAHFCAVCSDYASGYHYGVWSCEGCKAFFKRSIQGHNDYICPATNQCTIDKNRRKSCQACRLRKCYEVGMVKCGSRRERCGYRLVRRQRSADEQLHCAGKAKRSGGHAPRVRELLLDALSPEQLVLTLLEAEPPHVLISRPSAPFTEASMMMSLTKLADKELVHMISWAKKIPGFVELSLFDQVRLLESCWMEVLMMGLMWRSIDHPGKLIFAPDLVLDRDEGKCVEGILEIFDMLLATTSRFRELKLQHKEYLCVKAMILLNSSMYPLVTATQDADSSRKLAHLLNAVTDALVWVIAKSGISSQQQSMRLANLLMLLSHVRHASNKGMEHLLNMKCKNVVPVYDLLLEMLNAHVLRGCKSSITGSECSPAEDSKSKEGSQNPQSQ
Androgen receptor (Homo sapiens), sequence (P10275 whole entry, looked up): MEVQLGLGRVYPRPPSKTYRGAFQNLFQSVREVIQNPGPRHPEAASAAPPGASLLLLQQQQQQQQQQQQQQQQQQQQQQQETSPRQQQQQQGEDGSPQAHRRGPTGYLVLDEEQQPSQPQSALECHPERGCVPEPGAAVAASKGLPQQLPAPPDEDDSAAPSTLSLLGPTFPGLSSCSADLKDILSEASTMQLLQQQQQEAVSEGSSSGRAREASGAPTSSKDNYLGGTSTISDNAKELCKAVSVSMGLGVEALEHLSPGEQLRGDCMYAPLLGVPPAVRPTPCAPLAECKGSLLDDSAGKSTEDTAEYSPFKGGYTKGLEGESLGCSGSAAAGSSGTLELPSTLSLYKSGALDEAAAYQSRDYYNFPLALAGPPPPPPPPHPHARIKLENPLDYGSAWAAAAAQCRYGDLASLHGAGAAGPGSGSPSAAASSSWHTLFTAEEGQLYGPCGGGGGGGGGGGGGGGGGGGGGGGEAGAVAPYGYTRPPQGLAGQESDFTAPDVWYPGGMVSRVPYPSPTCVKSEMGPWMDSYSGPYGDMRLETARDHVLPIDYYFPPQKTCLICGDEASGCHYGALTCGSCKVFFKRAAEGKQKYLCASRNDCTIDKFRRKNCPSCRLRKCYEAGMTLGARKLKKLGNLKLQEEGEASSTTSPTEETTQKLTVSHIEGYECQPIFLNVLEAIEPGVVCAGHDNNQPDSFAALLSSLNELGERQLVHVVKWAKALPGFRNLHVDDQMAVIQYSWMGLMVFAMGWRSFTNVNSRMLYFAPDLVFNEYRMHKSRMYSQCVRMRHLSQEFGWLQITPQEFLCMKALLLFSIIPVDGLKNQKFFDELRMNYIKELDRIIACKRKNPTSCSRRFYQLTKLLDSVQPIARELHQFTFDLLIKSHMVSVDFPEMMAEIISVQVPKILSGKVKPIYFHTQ
Thyrotropin receptor (Homo sapiens), sequence (P16473 whole entry, looked up): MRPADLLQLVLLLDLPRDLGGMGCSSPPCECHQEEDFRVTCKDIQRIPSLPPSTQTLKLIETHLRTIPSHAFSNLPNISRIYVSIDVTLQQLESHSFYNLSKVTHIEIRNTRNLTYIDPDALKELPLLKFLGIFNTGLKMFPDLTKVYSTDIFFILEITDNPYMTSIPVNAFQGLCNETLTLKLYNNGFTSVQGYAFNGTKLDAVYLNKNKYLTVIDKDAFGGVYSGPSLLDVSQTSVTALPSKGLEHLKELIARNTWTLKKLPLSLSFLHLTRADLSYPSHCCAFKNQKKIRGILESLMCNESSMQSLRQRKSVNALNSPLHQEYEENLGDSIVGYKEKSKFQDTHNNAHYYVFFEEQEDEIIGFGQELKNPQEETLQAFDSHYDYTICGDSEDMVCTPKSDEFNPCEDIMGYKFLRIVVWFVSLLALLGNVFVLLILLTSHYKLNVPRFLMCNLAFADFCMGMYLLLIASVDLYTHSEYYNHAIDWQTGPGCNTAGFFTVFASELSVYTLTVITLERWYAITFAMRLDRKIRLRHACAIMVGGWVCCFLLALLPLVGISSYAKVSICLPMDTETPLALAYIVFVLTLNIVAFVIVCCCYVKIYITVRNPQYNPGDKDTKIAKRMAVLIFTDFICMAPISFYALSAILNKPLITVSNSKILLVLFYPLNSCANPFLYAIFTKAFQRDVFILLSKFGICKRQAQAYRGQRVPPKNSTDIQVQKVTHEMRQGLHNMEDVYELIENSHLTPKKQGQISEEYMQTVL
Estrogen receptor (Homo sapiens), sequence (P03372 whole entry, looked up): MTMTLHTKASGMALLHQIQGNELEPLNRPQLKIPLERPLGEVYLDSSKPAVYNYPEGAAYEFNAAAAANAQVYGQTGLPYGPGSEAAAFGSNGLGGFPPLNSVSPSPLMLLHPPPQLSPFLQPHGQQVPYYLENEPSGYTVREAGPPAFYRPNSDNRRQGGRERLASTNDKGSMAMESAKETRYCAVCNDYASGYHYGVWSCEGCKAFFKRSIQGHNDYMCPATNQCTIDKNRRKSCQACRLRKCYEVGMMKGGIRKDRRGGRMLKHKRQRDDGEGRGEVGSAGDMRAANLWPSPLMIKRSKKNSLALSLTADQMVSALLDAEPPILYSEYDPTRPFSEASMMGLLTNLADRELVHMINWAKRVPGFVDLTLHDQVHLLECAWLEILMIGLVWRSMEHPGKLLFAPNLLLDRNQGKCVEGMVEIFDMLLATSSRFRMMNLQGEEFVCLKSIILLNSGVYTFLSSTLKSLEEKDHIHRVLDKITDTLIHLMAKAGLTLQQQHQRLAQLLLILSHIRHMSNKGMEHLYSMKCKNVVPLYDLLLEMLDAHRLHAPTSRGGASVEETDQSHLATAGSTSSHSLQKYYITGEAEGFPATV

In the case of `Cn1c(=O)cc(Oc2ccc(F)cc2F)c2cnc(NCC(C)(C)O)nc21`, the Potency entry in assay [1], in assay [2], in assay [3], in [4], in assay [5] and in assay [8] was “inactive” throughout. Moreover, the Potency entry in assay [9], in assay [10], in [11] and in [12] was “inactive” throughout. Further, the compound was classed as inactive in assay [6]. The Potency in assay [7] was 27.3 µM (active).
Consider `CCOc1ccc(O)cc1`, for which the Potency entry in assay [1], in assay [2], in [3], in assay [5], in [13] and in assay [8] was “inactive” throughout. Moreover, the Potency entry in assay [14], in assay [9], in assay [10], in assay [11], in assay [12] and in assay [15] was “inactive” each time. The Potency entry in [16] was “inactive”. The compound was called inactive in assay [6]. In addition, in assay [7], the Potency was 15.4 µM (active).
In the case of `O=C(CS)Nc1ccccc1`, the Potency entry in [1], in assay [17], in assay [3], in [4], in assay [5] and in assay [13] was “inactive” throughout. The Potency result in [7], in assay [8], in assay [14], in assay [10], in assay [11] and in assay [12] was “inactive” throughout. Moreover, the Potency result in [15] and in assay [16] was “inactive” throughout. Besides, in [18], the PLD induction is 0.942% [at 7.66 µM]. In addition, the result in [6] was inactive.
As to `O=C(Nc1ccccc1)c1ccccc1O`, the Potency entry in assay [1], in assay [17], in assay [4], in assay [8], in assay [19] and in [11] was “inactive” throughout. The Potency was 8.63 µM (active) in [3], 61.1 µM (active) in assay [13], 54.5 µM (active) in assay [7] and 61.1 µM (active) in assay [9]. The compound was called inactive in [6].
Regarding `CCNc1cc(O)ccc1C`, the Potency result in assay [1], in [2], in assay [4], in assay [14], in [9] and in assay [10] was “inactive” throughout. The Potency entry in assay [11] and in [12] was “inactive” throughout. For the same compound, the call in assay [6] was inactive.
Consider `CNCCCCOc1ccccc1Cc1ccccc1`, for which the Potency result in [1], in assay [17], in assay [3], in assay [4], in assay [13] and in assay [8] was “inactive” throughout. Also, the Potency entry in [12] and in assay [15] was “inactive” in each case. In addition, the Potency in assay [5] was 33.5 µM (active); in assay [7], 10.6 µM (active); in assay [14], 11.9 µM (active); in [10], 11.9 µM (active). For the same compound, the compound was called inactive in [6].
With `CCC(C)c1cc(C(C)(C)C)c(O)c(C(C)(C)C)c1` (stereo not given), the Potency entry in [1], in assay [2], in [4], in assay [5], in assay [13] and in [7] was “inactive” in each case. The Potency entry in assay [8], in assay [14], in assay [9], in [10], in [11] and in [15] was “inactive” each time. For the same compound, the compound was classed as inactive in [6].
In the case of `NCCCN1CCOCC1`, the Potency result in assay [1], in assay [20], in assay [17], in assay [5], in assay [13] and in [7] was “inactive” throughout. Further, the Potency entry in [8], in assay [14], in assay [9], in assay [10], in [19] and in assay [11] was “inactive” each time. Moreover, the Potency entry in assay [12], in assay [15] and in assay [16] was “inactive” each time. Also, in assay [6], the compound was classed as inactive.
